This note sets out measurements from the antibiotic and cytotoxicity screens of Wong et al. (2023).

The campaign covered roughly 39,000 compounds. About 3,300 (8.5%) were called active. The sample as a whole holds a higher share of actives than the screen did.

For this experiment, the system named is HepG2. The experiment in a line: cytotoxicity call (relative viability < 0.9). As to conditions: 10 µM.
Take `C[C@H]1CN([C@@H](C)CO)C(=O)c2cc(NC(=O)Nc3ccc4c(c3)OCO4)ccc2O[C@@H]1CN(C)C(=O)Nc1ccc(C(F)(F)F)cc1`: the cytotoxicity call was “inactive”. `C[C@@H]1CCCCO[C@@H](CN(C)S(=O)(=O)c2ccc(Cl)cc2)[C@@H](C)CN([C@@H](C)CO)C(=O)c2cc(NC(=O)Nc3ccc(C(F)(F)F)cc3)ccc2O1`: the cytotoxicity call was “inactive”. Regarding `C[C@H](CO)N1C[C@H](C)[C@@H](CN(C)C(=O)Nc2ccc(F)cc2)Oc2ccc(NC(=O)Nc3ccc(C(F)(F)F)cc3)cc2CC1=O`, the cytotoxicity call was “active”. Turning to `COc1ccc(NC(=O)Nc2ccc3c(c2)C(=O)N([C@H](C)CO)C[C@H](C)[C@@H](CN(C)Cc2ccc4c(c2)OCO4)OCCCC[C@H](C)O3)cc1`, the cytotoxicity call was “inactive”. `Nc1nc(Cl)nc2c1ncn2[C@H]1C[C@@H](O)[C@@H](CO)O1`: the cytotoxicity call was “inactive”. Turning to `Cc1ccc(S(=O)(=O)N(C)C[C@H]2OCCCC[C@H](C)Oc3ccc(NC(=O)CCC(F)(F)F)cc3C(=O)N([C@H](C)CO)C[C@@H]2C)cc1`, the cytotoxicity call was “inactive”. For `COc1ccc(CN(C)C[C@H]2OCCCC[C@H](C)Oc3ccc(NC(=O)Nc4ccccc4)cc3C(=O)N([C@H](C)CO)C[C@H]2C)cc1`, the cytotoxicity call is “inactive”. Under `CS(=O)(=O)N1C[C@H](O)COC[C@@H]2O[C@@H](CC(=O)NCCc3ccncc3)CC[C@H]21` stands “inactive”; under `C[C@H](O)C#Cc1ccc2c(c1)O[C@@H](CN(C)C(=O)c1ccncc1)[C@H](C)CN([C@H](C)CO)S2(=O)=O`, “inactive”. For the compound `COc1ccc(S(=O)(=O)N(C)C[C@@H]2OCCCC[C@H](C)Oc3ccc(NC(=O)Nc4ccc(C(F)(F)F)cc4)cc3C(=O)N([C@@H](C)CO)C[C@H]2C)cc1`, the cytotoxicity call was “inactive”.

As to `COc1cccc(NC(=O)N(C)C[C@@H]2Oc3cc(C#CC4(O)CCCC4)ccc3S(=O)(=O)N([C@H](C)CO)C[C@@H]2C)c1`, the cytotoxicity call is “inactive”. `C[C@H]1CCCCO[C@H](CN(C)C(=O)NC2CCCCC2)[C@@H](C)CN([C@@H](C)CO)C(=O)c2cc(NC(=O)Nc3ccc(C(F)(F)F)cc3)ccc2O1`: the cytotoxicity call is “active”. On to `C[C@@H]1CN([C@@H](C)CO)S(=O)(=O)c2ccc(C#Cc3ccncc3)cc2O[C@H]1CN(C)C(=O)Nc1ccc2c(c1)OCO2`, for which the cytotoxicity call is “active”. Under `COc1c2ccoc2cc2oc(=O)ccc12` stands “inactive”; under `COc1ccc(OC)c(S(=O)(=O)N2[C@@H]3CC[C@@H](C3)[C@H]2c2nc3cccc(OCc4ccc(F)cc4)c3[nH]2)c1`, “inactive”. As for `Cc1noc(C)c1S(=O)(=O)Nc1ccc2c(c1)CC(=O)N([C@@H](C)CO)C[C@@H](C)[C@@H](CN(C)C(=O)NC1CCCCC1)O2`, the cytotoxicity call is “inactive”.

For the compound `Cc1noc(C)c1S(=O)(=O)N(C)C[C@@H]1OCc2cn(nn2)CCCC(=O)N([C@@H](C)CO)C[C@H]1C`, the cytotoxicity call is “inactive”. Take `COc1ccc(NC(=O)N(C)C[C@@H]2Oc3ccc(NS(=O)(=O)c4cn(C)cn4)cc3CC(=O)N([C@H](C)CO)C[C@H]2C)cc1`: the cytotoxicity call is “inactive”. On to `C[C@@H]1CCCCO[C@H](CN(C)C(=O)C2CCCCC2)[C@H](C)CN([C@@H](C)CO)C(=O)c2cc(NC(=O)Nc3ccc4c(c3)OCO4)ccc2O1`, for which the cytotoxicity call was “inactive”. Regarding `C[C@@H]1CN([C@H](C)CO)C(=O)c2cc(NS(=O)(=O)c3ccccc3)ccc2O[C@@H]1CN(C)Cc1ccc(Cl)c(Cl)c1`, the cytotoxicity call was “active”. As to `COc1ccc(NC(=O)Nc2ccc3c(c2)C(=O)N([C@@H](C)CO)C[C@@H](C)[C@H](CN(C)CC2CCCCC2)OCCCC[C@@H](C)O3)cc1`, the cytotoxicity call was “inactive”.

Consider `COc1ccc(CN(C)C[C@H]2OCCCC[C@@H](C)Oc3ccc(NC(=O)C4CCCCC4)cc3C(=O)N([C@H](C)CO)C[C@H]2C)cc1`, for which the cytotoxicity call is “inactive”. For the compound `CCN(CC)CCNc1ccc(COc2cccc(/C=C(C)/C=C/C(=O)NO)c2)c2sc3ccccc3c(=O)c12`, the cytotoxicity call is “inactive”. As for `CCOC(=O)C1=C(COCCN)NC(C)=C(C(=O)OC)C1c1ccccc1Cl.O=S(=O)(O)c1ccccc1` (configuration not stated), the cytotoxicity call is “active”. For `CC(C)c1c(O)ccc2c1CC[C@H]1C(C)(C)CCC[C@]21C`, the cytotoxicity call was “active”. Take `CC(C)CN1C[C@H](C(=O)O)CC1=O`: the cytotoxicity call was “inactive”. Under `CC(C)NC(=O)N(C)C[C@H]1Oc2ccc(NC(=O)CCN3CCOCC3)cc2CC(=O)N([C@@H](C)CO)C[C@H]1C` stands “inactive”; under `C[C@H]1CN([C@@H](C)CO)C(=O)Cc2cc(NC(=O)C3CCCCC3)ccc2O[C@H]1CN(C)Cc1ccc(C(F)(F)F)cc1`, “inactive”; under `C[C@H]1CN([C@@H](C)CO)C(=O)Cc2cc(NS(=O)(=O)c3ccc(F)cc3)ccc2O[C@H]1CN(C)Cc1ccc(-c2ccccc2)cc1`, “inactive”. Consider `COc1ccc(CN(C)C[C@H]2Oc3ccc(NC(=O)Nc4ccc(C(F)(F)F)cc4)cc3C(=O)N([C@@H](C)CO)C[C@@H]2C)cc1`, for which the cytotoxicity call was “active”.

As to `C[C@@H]1CCCCO[C@@H](CN(C)C(=O)Nc2ccc(C(F)(F)F)cc2)[C@H](C)CN([C@@H](C)CO)C(=O)c2cc(NS(=O)(=O)c3ccc(Cl)cc3)ccc2O1`, the cytotoxicity call is “inactive”. With `COc1ccc(S(=O)(=O)N(C)C[C@@H]2Oc3ccc(NC(=O)CCCN(C)C)cc3CC(=O)N([C@H](C)CO)C[C@@H]2C)cc1` the entry was “inactive”. On to `COc1ccc(CN2C[C@@H](C)[C@H](OC)CN(C)C(=O)c3ccc(NC(=O)c4nc5ccccc5s4)cc3OC[C@H]2C)cc1`, for which the cytotoxicity call is “inactive”.

As for `C[C@H](CO)N1C[C@H](C)[C@H](CN(C)CC2CCCCC2)Oc2ccc(NC(=O)Nc3ccc(F)cc3)cc2CC1=O`, the cytotoxicity call was “active”. As to `CCCCOc1ccc(OCCCN2CCOCC2)cc1.Cl`, the cytotoxicity call is “inactive”. With `Cc1noc(C)c1S(=O)(=O)Nc1cccc2c1O[C@@H](CN(C)S(C)(=O)=O)[C@@H](C)CN([C@@H](C)CO)C2=O`, the cytotoxicity call is “active”. On to `C[C@H](CO)N1C[C@H](C)[C@@H](CN(C)Cc2ccc(Oc3ccccc3)cc2)Oc2ccc(NC(=O)CCCN(C)C)cc2C1=O`, for which the cytotoxicity call is “inactive”. On to `CC(C)NC(=O)N(C)C[C@@H]1Oc2c(NS(=O)(=O)c3cn(C)cn3)cccc2C(=O)N([C@@H](C)CO)C[C@H]1C`, for which the cytotoxicity call is “inactive”. With `COc1ccc2c3c([nH]c2c1)[C@@H](CO)N(C[C@]13CN(CC2CCCCC2)C1)C(=O)Nc1cccc(c1)F`, the cytotoxicity call is “active”. As for `O=C(C[C@@H]1CC[C@@H]2[C@H](COC[C@@H](O)CN2C(=O)Nc2ccc(Cl)cc2)O1)NCCc1ccncc1`, the cytotoxicity call was “inactive”. In the case of `C[C@@H]1CCCCO[C@H](CN(C)Cc2ccc(C(F)(F)F)cc2)[C@@H](C)CN([C@@H](C)CO)C(=O)c2cc(NC(=O)Nc3ccccc3)ccc2O1`, the cytotoxicity call is “active”.

Regarding `C[C@@H]1CN([C@H](C)CO)C(=O)c2cc(NC(=O)C3CCCCC3)ccc2O[C@@H](C)CCCCO[C@@H]1CN(C)Cc1ccc(C(F)(F)F)cc1`, the cytotoxicity call is “inactive”. `Cc1ccc(S(=O)(=O)Nc2ccc3c(c2)C(=O)N([C@H](C)CO)C[C@@H](C)[C@H](CN(C)C(=O)NC2CCCCC2)OCCCC[C@H](C)O3)cc1`: the cytotoxicity call is “inactive”. On to `COc1ccc(S(=O)(=O)N(C)C[C@H]2OCCCC[C@H](C)Oc3ccc(NC(=O)C4CCCCC4)cc3C(=O)N([C@@H](C)CO)C[C@H]2C)cc1`, for which the cytotoxicity call is “inactive”. As for `C[C@H]1CCCCO[C@H](CN(C)S(=O)(=O)c2ccccc2)[C@@H](C)CN([C@@H](C)CO)C(=O)c2cc(NC(=O)C3CCCCC3)ccc2O1`, the cytotoxicity call is “inactive”. As for `Cc1noc(C)c1S(=O)(=O)N(C)C[C@@H]1Oc2ccc(NS(=O)(=O)c3cn(C)cn3)cc2CC(=O)N([C@H](C)CO)C[C@@H]1C`, the cytotoxicity call is “inactive”. Regarding `Cc1ccc(S(=O)(=O)N2C[C@@H](O)COC[C@@H]3O[C@H](CC(=O)NCc4ccc(Cl)c(Cl)c4)CC[C@H]32)cc1`, the cytotoxicity call was “inactive”. As for `CC(C)NC(=O)N(C)C[C@H]1OCc2cn(nn2)CCCC(=O)N([C@@H](C)CO)C[C@H]1C`, the cytotoxicity call was “inactive”.

On to `C[C@@H]1CN([C@@H](C)CO)C(=O)Cc2cc(NS(C)(=O)=O)ccc2O[C@H]1CN(C)C(=O)NC1CCCCC1`, for which the cytotoxicity call is “inactive”. As to `COc1ccc(S(=O)(=O)Nc2cccc3c2O[C@@H](CN(C)S(=O)(=O)c2cccs2)[C@H](C)CN([C@@H](C)CO)C3=O)cc1`, the cytotoxicity call was “inactive”.

`C[C@H](CO)N1C[C@H](C)[C@@H](CN(C)C(=O)NC2CCCCC2)OCCCC[C@H](C)Oc2ccc(NS(=O)(=O)c3cccs3)cc2C1=O`: the cytotoxicity call was “inactive”. For the compound `COc1ccc(CN(C)C[C@H]2OCCCC[C@@H](C)Oc3ccc(NC(=O)Nc4ccc(OC)cc4)cc3C(=O)N([C@H](C)CO)C[C@@H]2C)cc1`, the cytotoxicity call is “inactive”.

For the compound `COc1ccc(CN(C)C[C@H]2OCCCC[C@@H](C)Oc3ccc(NC(=O)Nc4ccc(OC)cc4)cc3C(=O)N([C@@H](C)CO)C[C@@H]2C)cc1`, the cytotoxicity call is “inactive”. As to `C[C@@H]1CN([C@H](C)CO)C(=O)Cc2cc(NS(=O)(=O)c3ccccc3)ccc2O[C@@H]1CN(C)Cc1ccc(Oc2ccccc2)cc1`, the cytotoxicity call is “active”. As for `O=c1[nH]ccn(-c2ccccc2)c1=O`, the cytotoxicity call was “active”. Turning to `COc1ccc(NC(=O)N2C[C@H](O)COC[C@@H]3O[C@H](CC(=O)NC4Cc5ccccc5C4)CC[C@H]32)cc1`, the cytotoxicity call was “inactive”. On to `C[C@@H]1CN([C@H](C)CO)C(=O)c2cc(NS(=O)(=O)c3ccccc3)ccc2O[C@@H](C)CCCCO[C@@H]1CN(C)S(=O)(=O)c1ccc(Cl)cc1`, for which the cytotoxicity call is “inactive”. In the case of `C[C@H](CO)N1C[C@H](C)[C@@H](CN(C)CC2CCCCC2)Oc2ccc(NS(=O)(=O)c3cn(C)cn3)cc2C1=O`, the cytotoxicity call was “inactive”. Under `C[C@H](C(=O)O)N1CCCCC1` stands “inactive”; under `COc1ccc(S(=O)(=O)N(C)C[C@H]2Oc3ccc(NC(=O)CCC(F)(F)F)cc3CC(=O)N([C@H](C)CO)C[C@@H]2C)cc1`, “inactive”. In the case of `COc1ccc(NC(=O)Nc2ccc3c(c2)C(=O)N([C@H](C)CO)C[C@H](C)[C@@H](CN(C)C(=O)Cc2ccccc2)OCCCC[C@@H](C)O3)cc1`, the cytotoxicity call was “inactive”.

For the compound `C[C@H](CO)N1C[C@H](C)[C@@H](CN(C)Cc2ccc(C(=O)Nc3ccccc3N)cc2)Oc2ccc(NC(=O)NC3CCCCC3)cc2CC1=O`, the cytotoxicity call was “inactive”.

As to `O=C(NO)c1cn(CC(=O)N2CCC3(CC2)C(=O)NCN3c2ccccc2)nn1`, the cytotoxicity call was “inactive”. For `Cc1ccc(Nc2ncc3c(n2)N(C)C(=O)N(c2cc(NC(=O)c4cccc(C(F)(F)F)c4)ccc2C)C3)cn1`, the cytotoxicity call is “active”.

As to `C[C@H](CO)N1C[C@H](C)[C@H](CN(C)C(=O)Nc2ccccc2)Oc2ccc(NS(=O)(=O)c3cn(C)cn3)cc2C1=O`, the cytotoxicity call was “active”.
